In PubChem BioAssay (NCATS):
Inconclusive results are not listed. Active and inactive are the calls of the source. The call rests on the fitted dose curve; in most records, active means well fitted curve in the direction sought with a large enough effect; inconclusive means small, poorly fitted or top-dose-only effect, or another doubt; inactive means no such curve, though single readings can be large; an effect the other way counts as inactive or inconclusive.

Key:
[1] = Cellular Toxicity (caspase-3) Mesangial (AID 660); settings: mesangial cells, normalized: DMSO 0%, 100 µM tamoxifen 100%; at 91.7 µM (top of the series);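 further: combined caspase 3 and 7 activity read by Caspase-Glo luminescence; cells exposed to compound for 16 h before the caspase read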
Procedure, shortened: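 Luminescent Caspase-Glo 3/7 readout (aminoluciferin substrate cleavage, 20 min RT) after 16 h compound exposure at 37 °C of normal human mesangial cells. Signal increase normalized between DMSO basal and 100 uM tamoxifen; Hill-equation AC50.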

[2] = Cellular Toxicity (caspase-3) SK-N-SH (AID 661);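 further: cells exposed to compound for 16 hours; 0% = DMSO basal and 100% = 10 µM staurosporine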
Procedure, shortened: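 Luminescent Caspase-Glo 3/7 read-out after 16 hr compound exposure of SK-N-SH neuroblastoma cells at 37 °C. Signal increase normalized to DMSO (basal) and 10 uM staurosporine (100%); AC50 from Hill equation fits of qHTS concentration-response data.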

[3] = Cellular Toxicity (caspase-3) H-4-II-E (AID 663); settings: H-4-II-E rat hepatoma, scaled: DMSO 0%, 100 µM tamoxifen 100%; at 92.2 µM (top of the series);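 further: cells exposed to compound for 16 hr before readout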
Procedure, shortened: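 H-4-II-E rat hepatoma, 1500 cells/well, 5 hr settle at 37 °C; compound 16 hr, 37 °C, complete medium; Caspase-Glo 3/7, 20 min RT; luminescence. DMSO = 0%, 100 uM tamoxifen = 100%; Hill-equation AC50.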

[4] = Cellular Toxicity (caspase-3) Hek293 (AID 664); settings: HEK293 caspase-3 activation, DMSO = 0%, 100 µM tamoxifen = 100%; at 92.2 µM (top of the series);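 further: cells exposed to compound for 16 h at 37 °C before readout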
Procedure, shortened: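 Luminescent Caspase-Glo 3/7 readout (aminoluciferin release) in HEK293 cells after 16 h compound treatment, 37 °C. Normalization: DMSO = basal, 100 uM tamoxifen = 100% stimulation. Concentration-response fitted with standard Hill equation for AC50.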

[5] = Cellular Toxicity (caspase-3) N2a (AID 665);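 further: compound exposure lasted 16 h at 37 °C before readout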
Procedure, shortened: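 Luminescent Caspase-Glo 3/7 readout in N2a mouse neuroblastoma cells after 16 h compound exposure at 37 °C. Signal scaled to DMSO (basal) and 10 uM staurosporine (100%). Concentration-response fitted with Hill equation for AC50.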

[6] = Cellular Toxicity (caspase-3) NIH 3T3 (AID 666);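 further: 0% = DMSO basal and 100% = 100 µM tamoxifen stimulation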
Procedure, shortened: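 NIH 3T3, 1000 cells/well, 5 hr settle then 16 hr compound at 37°C; Caspase-Glo 3/7, 20 min RT, luminescence. DMSO = basal, 100 uM tamoxifen = 100%. Hill-equation AC50, qHTS.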

[7] = Cellular Toxicity (caspase-3) Renal Proximal Tubule (AID 667); settings: Potency: caspase-3 activation;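 further: cells exposed to compound for 16 hours at 37 °C before detection; 0% = DMSO basal and 100% = 10 µM staurosporine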
Procedure, shortened: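 Luminescent caspase 3/7 signal from peptide-aminoluciferin cleavage measures apoptosis in freshly isolated rat kidney proximal tubule cells after 16 h compound exposure. Concentration-response data are normalized to DMSO and 10 uM staurosporine, and AC50 values come from Hill equation fits.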

[8] = target: Cytochrome P450 3A4 (Homo sapiens) (UniProt P08684); assay: qHTS Assay for Activators of Cytochrome P450 3A4 (AID 885); further: nearly all actives have a fitted effect of over 65% in size
Procedure, shortened: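 Activators are scored by enhanced luminescence from CYP3A4 conversion of luciferin-PPXE (25uM, equal to KM) to luciferin, after 60 min at RT with an NADPH-regenerating system.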

[9] = Cell Viability - LYMP2-001 (AID 921);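 further: cells exposed to compound for 24 h at 37 °C; 0% = DMSO only and full inhibition = tetraoctylammonium bromide control wells; nearly all actives have a fitted effect of over 70% in size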
Procedure, shortened: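 CellTiter-Glo luminescence (intracellular ATP) after 24 hr compound exposure at 37 C, 2500 lymphoblastoid cells/well in complete medium. AC50 fitted with standard Hill equation; tetraoctylammonium bromide positive control.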

[10] = target: Cytochrome P450 3A4 (Homo sapiens) (UniProt P08684); assay: qHTS Assay for Inhibitors and Substrates of Cytochrome P450 3A4 (AID 884); further: on the % scale 0 is the no-effect control and ±100 the full control effect; nearly all actives have a fitted effect of over 50% in size
Procedure, shortened: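 Luminescent readout of luciferin produced by CYP3A4 (20 nM) dealkylation of Luciferin-PPXE, 25 uM (its KM). NADPH-driven reaction ran 60 min at RT after 10 min compound preincubation; data scaled to 57 uM ketoconazole as 100% inhibition.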

Sequence of Cytochrome P450 3A4 (Homo sapiens) (P08684 whole entry, looked up): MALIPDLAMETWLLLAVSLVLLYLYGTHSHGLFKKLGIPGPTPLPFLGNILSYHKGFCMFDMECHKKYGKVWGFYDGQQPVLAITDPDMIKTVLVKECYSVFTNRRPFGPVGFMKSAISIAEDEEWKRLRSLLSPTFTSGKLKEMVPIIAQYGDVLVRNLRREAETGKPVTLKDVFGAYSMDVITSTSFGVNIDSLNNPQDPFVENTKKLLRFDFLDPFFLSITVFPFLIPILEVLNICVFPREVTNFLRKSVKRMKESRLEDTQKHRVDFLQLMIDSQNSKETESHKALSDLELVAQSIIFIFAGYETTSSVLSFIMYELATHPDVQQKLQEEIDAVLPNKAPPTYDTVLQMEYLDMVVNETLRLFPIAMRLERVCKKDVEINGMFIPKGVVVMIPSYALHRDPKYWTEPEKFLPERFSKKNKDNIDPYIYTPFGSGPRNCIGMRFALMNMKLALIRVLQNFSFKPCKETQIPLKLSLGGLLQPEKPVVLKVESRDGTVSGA

Nc1cc(Cl)c([N+](=O)[O-])cc1O
inactive: caspase-3 activation [1] -0.0539% | outcome [2] | caspase-3 activation [3] 1.74% | caspase-3 activation [4] 5.51% | outcome [5] | outcome [6] | Potency [7] | outcome [8] | Potency [9]

O=C(O)c1ccc(C(=O)O)cc1
inactive: caspase-3 activation [1] -1.02% | outcome [2] | caspase-3 activation [3] 0.895% | caspase-3 activation [4] -1.8% | outcome [5] | outcome [6] | Potency [7] | Potency [10] | Potency [9]

Cc1ccc(CO)cc1
inactive: caspase-3 activation [1] -1.48% | outcome [2] | caspase-3 activation [3] 0.0936% | caspase-3 activation [4] 0.73% | outcome [5] | outcome [6] | Potency [7] | Potency [9]

Nc1nc(-c2ccccc2)cs1
inactive: caspase-3 activation [1] 0.48% | outcome [2] | caspase-3 activation [3] 0.301% | caspase-3 activation [4] 0.507% | outcome [5] | outcome [6] | Potency [7] | outcome [8] | Potency [9]

COc1cccc(N)c1
inactive: caspase-3 activation [1] 2% | outcome [2] | caspase-3 activation [3] 4.32% | caspase-3 activation [4] 7.74% | outcome [5] | outcome [6] | Potency [7] | outcome [8] | Potency [9]

C1CCOC1
inactive: caspase-3 activation [1] -0.124% | outcome [2] | caspase-3 activation [3] 0.164% | caspase-3 activation [4] -1.25% | outcome [5] | outcome [6] | Potency [7] | Potency [9]

NC(=O)/N=N/C(N)=O
inactive: caspase-3 activation [1] -0.26% | outcome [2] | caspase-3 activation [3] 1.22% | caspase-3 activation [4] -1.75% | outcome [5] | outcome [6] | Potency [7] | outcome [8] | Potency [9]

Cc1cscn1
inactive: caspase-3 activation [1] 0.991% | outcome [2] | caspase-3 activation [3] 0.996% | caspase-3 activation [4] 1.04% | outcome [5] | outcome [6] | Potency [7] | Potency [10] | Potency [9]

CSCCC=O
inactive: caspase-3 activation [1] 0.0965% | outcome [2] | caspase-3 activation [3] -0.467% | caspase-3 activation [4] -2.79% | outcome [5] | outcome [6] | Potency [7] | Potency [10] | Potency [9]

Cc1cc([N+](=O)[O-])ccc1N
inactive: caspase-3 activation [1] 0.789% | outcome [2] | caspase-3 activation [3] -0.2% | caspase-3 activation [4] -2.55% | outcome [5] | outcome [6] | Potency [7] | Potency [9]

CCN(CC)c1cccc(O)c1
inactive: caspase-3 activation [1] -0.898% | outcome [2] | caspase-3 activation [3] 2.1% | caspase-3 activation [4] 0.00739% | outcome [5] | outcome [6] | Potency [7] | outcome [8] | Potency [9]

CCOc1cc(OCC)c(C(C)=O)cc1OCC
inactive: caspase-3 activation [1] -0.248% | outcome [2] | caspase-3 activation [3] 0.345% | caspase-3 activation [4] -0.553% | outcome [5] | outcome [6] | Potency [7] | outcome [8] | Potency [9]

CCC(O)C(C)(C)C (stereo not given)
inactive: caspase-3 activation [1] 0.94% | outcome [2] | caspase-3 activation [3] -0.43% | caspase-3 activation [4] 1.79% | outcome [5] | outcome [6] | Potency [7] | Potency [9]

COCCOC(=O)c1ccccc1C(=O)OCCOC
inactive: caspase-3 activation [1] 1.04% | outcome [2] | caspase-3 activation [3] 0.176% | caspase-3 activation [4] 0.308% | outcome [5] | outcome [6] | Potency [7] | Potency [9]

Cc1ccc2c(c1[N+](=O)[O-])C(=O)c1ccccc1C2=O
inactive: caspase-3 activation [1] -0.888% | outcome [2] | caspase-3 activation [3] -1.7% | caspase-3 activation [4] -1.55% | outcome [5] | outcome [6] | Potency [7] | outcome [8] | Potency [9]

Cc1ccccc1C(N)=O
inactive: caspase-3 activation [1] 2.19% | outcome [2] | caspase-3 activation [3] 1.38% | caspase-3 activation [4] 3.64% | outcome [5] | outcome [6] | Potency [7] | Potency [9]

CCCCN(CCO)CCCC
inactive: caspase-3 activation [1] 0.749% | outcome [2] | caspase-3 activation [3] -0.761% | caspase-3 activation [4] -0.886% | outcome [5] | outcome [6] | Potency [7] | Potency [10] | Potency [9]

Cc1ccc(Cl)cc1N
inactive: caspase-3 activation [1] -0.617% | outcome [2] | caspase-3 activation [3] -0.363% | caspase-3 activation [4] -3.36% | outcome [5] | outcome [6] | Potency [7] | outcome [8] | Potency [9]

FB(F)F
inactive: caspase-3 activation [1] 3.07% | outcome [2] | caspase-3 activation [3] 0.388% | caspase-3 activation [4] 2.37% | outcome [5] | outcome [6] | Potency [7] | Potency [10] | Potency [9]

CCNc1cc(O)ccc1C
inactive: caspase-3 activation [1] 0.47% | outcome [2] | caspase-3 activation [3] 1.36% | caspase-3 activation [4] 0.389% | outcome [5] | outcome [6] | Potency [7] | outcome [8] | Potency [9]

Nc1ccccc1S(=O)(=O)O
inactive: caspase-3 activation [1] -0.218% | outcome [2] | caspase-3 activation [3] -0.112% | caspase-3 activation [4] 1.83% | outcome [5] | outcome [6] | Potency [7] | Potency [9]

Oc1cccc(Nc2ccccc2)c1
inactive: caspase-3 activation [1] -0.245% | outcome [2] | caspase-3 activation [3] -0.0797% | caspase-3 activation [4] -0.23% | outcome [5] | outcome [6] | Potency [7] | outcome [8] | Potency [9]

CC(C)Cc1nccs1
inactive: caspase-3 activation [1] 1.49% | outcome [2] | caspase-3 activation [3] 0.155% | caspase-3 activation [4] 2.01% | outcome [5] | outcome [6] | Potency [7] | Potency [10] | Potency [9]
